The record followed here is PubChem BioAssay (NCI).

Some test systems named below: NCI-H23 lung; NCI-H226 lung; NCI-H322M lung; NCI-H460 lung; HOP-92 NSCLC; NCI-H522 lung; A549/ATCC NSCLC; 786-0 renal; COLO 205 colon; HOP-62 NSCLC.
What all share (assay): NCI-60 one-dose screen, 48 h (100 = growth as untreated, 0 = no growth, -100 = all killed)
Conditions in all cases: 10 µM unless noted

“And” between values parts separate entries of the source, which are not always exact repeats. Equal entries are not always repeated. This is part of a sample that, as a whole, favours compounds with a hit. Of some 83,000 tested, about 20% had one in any assay.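 In brief: 96-well plates, 48 h treatment, single concentration, percent growth endpoint.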 Some compounds were tested as several samples or in several runs, with calls that do not always agree. The source made the active and inactive calls. Rule for the calls: active = growth percent below 10; inactive = the rest.

In the case of `CC1(C)[C@@H](OC(=O)CCC(=O)O)CC[C@]2(C)[C@H]3C(=O)C=C4[C@@H]5C[C@@](C)(C(=O)O)CC[C@]5(C)CC[C@@]4(C)[C@]3(C)CC[C@@H]12`, the growth with NCI-H23 lung is 105% (inactive) and -34.8% (active); with NCI-H226 lung, 104% (inactive) and -75.4% (active); in the test on NCI-H322M lung, 107% (inactive) and -54.4% (active); in the test with NCI-H460 lung, 103% (inactive) and -35.3% (active); in the test on HOP-92 NSCLC it was 121% (inactive) and -74.4% (active); with NCI-H522 lung it was 86.5% (inactive) and -40.5% (active). Besides, the growth in the test with A549/ATCC NSCLC was 107% (inactive) and -28.4% (active); in the test on 786-0 renal it was 98.4% (inactive) and -66.9% (active); in the test with COLO 205 colon, 113% (inactive) and -3.87% (active).
For the compound `CCc1c(CC(=O)O)c2cc(C)ccc2n1Cc1ccc(Cl)cc1`, the growth in the test with NCI-H23 lung was 97.3% (inactive) and 90% (inactive); in the test on NCI-H226 lung, 94.9% (inactive) and 97.8% (inactive); in the test with NCI-H322M lung, 76.3% (inactive) and 280% (inactive); with HOP-92 NSCLC it was 88% (inactive) and 91.7% (inactive); in the test on NCI-H522 lung, 85% (inactive) and 81.5% (inactive); in the test with A549/ATCC NSCLC, 89.1% (inactive) and 87.3% (inactive). For the same compound, the growth in the test on 786-0 renal was 106% (inactive) and 47% (inactive); in the test on COLO 205 colon, 123% (inactive).
Take `Cn1cc(-c2cc3c(Nc4ccc(CC(=O)Nc5cc(C(C)(C)C)on5)cc4)ncnc3[nH]2)cn1`: the growth with NCI-H23 lung was -34% (active) and -14% (active); in the test with NCI-H226 lung, -2.21% (active) and -21.5% (active); with HOP-62 NSCLC it was -11.3% (active) and -15.3% (active); in the test on NCI-H460 lung it was -4.56% (active) and 3.41% (active); with HOP-92 NSCLC, 5.01% (active) and -5.97% (active); with NCI-H522 lung it was -35.7% (active) and -46.8% (active). Besides, the growth in the test on A549/ATCC NSCLC was 4.17% (active) and 8.31% (active); in the test with 786-0 renal it was 5.07% (active) and 3.24% (active); in the test with COLO 205 colon, -36.6% (active) and -33.4% (active).
Consider `Nc1n[nH]c(=S)n1-c1ccc(Cl)cc1`, for which the growth was 95.9% (inactive) in the test with NCI-H23 lung; 93.9% (inactive) in the test with NCI-H226 lung; 94.5% (inactive) with HOP-62 NSCLC; 99.6% (inactive) in the test on NCI-H460 lung; 85.9% (inactive) in the test with HOP-92 NSCLC; 97.2% (inactive) in the test on NCI-H522 lung. In addition, the growth in the test with A549/ATCC NSCLC is 100% (inactive); in the test with 786-0 renal it was 93.7% (inactive); in the test with COLO 205 colon it was 117% (inactive).
For the compound `O=C(/C=C/c1ccccn1)c1ccccc1O`, the growth in the test on NCI-H23 lung is 73.9% (inactive) and 81.3% (inactive); in the test on NCI-H226 lung it was 93.2% (inactive) and 97.3% (inactive); in the test on NCI-H322M lung, 100% (inactive) and 113% (inactive); in the test with NCI-H460 lung, 65.2% (inactive) and 101% (inactive); in the test with HOP-92 NSCLC, 75.5% (inactive) and 34.2% (inactive); with NCI-H522 lung, 67.8% (inactive) and 28.4% (inactive). In addition, the growth is 55.3% (inactive) and 79.7% (inactive) in the test with A549/ATCC NSCLC; 90.6% (inactive) and 91.4% (inactive) with 786-0 renal; 63.6% (inactive) and 65.4% (inactive) with COLO 205 colon.
On to `Nc1cc(-c2cccc(OC(F)(F)F)c2)nc2ccc(N3CCCC3)cc12`, for which the growth with NCI-H23 lung is 43.5% (inactive) and 40.1% (inactive) and 38.5% (inactive); with NCI-H226 lung, 40.2% (inactive) and 48.3% (inactive) and 33.8% (inactive); in the test on HOP-62 NSCLC, 57.1% (inactive) and 66.1% (inactive) and 15.6% (inactive); with NCI-H460 lung, 7.01% (active) and 7.24% (active) and 3.29% (active); in the test with HOP-92 NSCLC, -0.264% (active) and 3.71% (active) and -3.62% (active); with NCI-H522 lung, -13.4% (active) and 4.49% (active) and -38.1% (active). Further, the growth was 15.1% (inactive) and 18.4% (inactive) and 13.8% (inactive) in the test with A549/ATCC NSCLC; 9.51% (active) and 22.1% (inactive) and 16.1% (inactive) in the test with 786-0 renal; -58.4% (active) and -35.8% (active) and -80.6% (active) with COLO 205 colon.
Take `CNc1cc(-c2cccc(OC(F)(F)F)c2)nc2ccc(N3CCCC3)cc12`: the growth in the test on NCI-H23 lung is 66.5% (inactive) and 6.85% (active) and 8.59% (active); in the test with NCI-H226 lung, 94.6% (inactive) and 68.5% (inactive) and -35.2% (active); in the test with NCI-H322M lung it was 61.8% (inactive) and -4.66% (active) and 76.6% (inactive); with HOP-92 NSCLC, -31.9% (active) and 13% (inactive) and 28.5% (inactive); in the test with NCI-H522 lung, 32.2% (inactive) and -63.9% (active) and -35.6% (active); with A549/ATCC NSCLC, -34.3% (active) and 9.17% (active) and 15.2% (inactive). Also, the growth with 786-0 renal was -86% (active) and -95.3% (active) and -67.6% (active); with COLO 205 colon, -25.6% (active) and -81.7% (active) and -75.7% (active).
`OC(COc1cccc2ccccc12)CN1CCN(c2ccc(Cl)cc2)CC1` (configuration not stated): the growth in the test with NCI-H23 lung was 84.6% (inactive) and 86.5% (inactive); in the test with NCI-H226 lung, 92.4% (inactive) and 111% (inactive); in the test on HOP-62 NSCLC it was 96.5% (inactive) and 77.3% (inactive); with NCI-H460 lung, 49% (inactive) and 95% (inactive); with HOP-92 NSCLC, 75.1% (inactive) and 77% (inactive); in the test with NCI-H522 lung it was 109% (inactive) and 85.7% (inactive). The growth in the test with A549/ATCC NSCLC is 71.9% (inactive) and 88.3% (inactive); in the test on 786-0 renal, 80.9% (inactive) and 89.7% (inactive); in the test on COLO 205 colon it was 121% (inactive).
With `Oc1nc(NCCc2ccccc2)sc1/C=C1\C=Nc2ncccc21`, the growth was 2.96% (active) and 9.1% (active) with NCI-H23 lung; 22.4% (inactive) and 3.3% (active) in the test with NCI-H226 lung; -2.98% (active) and 19.9% (inactive) with HOP-62 NSCLC; 15.1% (inactive) and 14.1% (inactive) in the test on NCI-H460 lung; 11.8% (inactive) and -9.73% (active) in the test with HOP-92 NSCLC; 4.33% (active) and 26.6% (inactive) with NCI-H522 lung. Moreover, the growth was 8.14% (active) and 19.1% (inactive) with A549/ATCC NSCLC; 19.7% (inactive) and 9.01% (active) with 786-0 renal; -6.84% (active) and 4.78% (active) with COLO 205 colon.
`CCN(CC)CCC(CNc1c2ccc([N+](=O)[O-])cc2nc2cc(OC)c(OC)cc12)c1ccccc1` (configuration not stated): the growth in the test on NCI-H23 lung was -86.4% (active) and -71.3% (active); with NCI-H226 lung, -65.3% (active) and -61.1% (active); in the test with NCI-H322M lung, -39.9% (active) and -76.5% (active); with NCI-H460 lung, 6.85% (active) and -100% (active); in the test on HOP-92 NSCLC, -42.2% (active); with A549/ATCC NSCLC, -6.05% (active) and -93.9% (active). Moreover, the growth with 786-0 renal is -74.2% (active) and -91.6% (active); with COLO 205 colon, -49.7% (active) and -100% (active).
Turning to `CC1(c2ccc3ccccc3c2)CCC(=O)O1` (configuration not stated), the growth in the test with NCI-H23 lung was 95% (inactive); with NCI-H226 lung, 110% (inactive); in the test on HOP-62 NSCLC, 93.5% (inactive); with NCI-H460 lung, 112% (inactive); in the test on HOP-92 NSCLC it was 106% (inactive); in the test on NCI-H522 lung, 91.3% (inactive). Moreover, the figures for the growth in the test with A549/ATCC NSCLC, in the test with 786-0 renal and with COLO 205 colon were 101% (inactive), 103% (inactive) and 99.3% (inactive), respectively.
As for `COc1ccc(NC(=S)Nc2ccccn2)cc1`, the growth was 96% (inactive) in the test with NCI-H23 lung; 86.2% (inactive) with NCI-H226 lung; 97% (inactive) with NCI-H322M lung; 100% (inactive) with NCI-H460 lung; 77% (inactive) with HOP-92 NSCLC; 101% (inactive) in the test on A549/ATCC NSCLC. For the same compound, the growth in the test on 786-0 renal is 90.4% (inactive); in the test on COLO 205 colon, 110% (inactive).
In the case of `COc1ccccc1C(C)=O`, the growth in the test on NCI-H23 lung was 94% (inactive) and 109% (inactive); in the test on NCI-H226 lung, 95.2% (inactive) and 107% (inactive); with NCI-H322M lung, 97.5% (inactive) and 103% (inactive); in the test with HOP-92 NSCLC it was 70.5% (inactive); with A549/ATCC NSCLC, 107% (inactive) and 96.9% (inactive); in the test with 786-0 renal it was 110% (inactive) and 96.6% (inactive). For the same compound, the growth in the test on COLO 205 colon was 105% (inactive).
As to `CC(C)CNC(=O)c1ccccc1C(=O)NC1(C(=O)NCC(C)C)CCCC1`, the growth in the test with NCI-H23 lung is 100% (inactive) and 108% (inactive); in the test with NCI-H226 lung, 99% (inactive) and 103% (inactive); with NCI-H322M lung it was 112% (inactive) and 106% (inactive); with HOP-92 NSCLC it was 117% (inactive); in the test with NCI-H522 lung, 95.9% (inactive); in the test with A549/ATCC NSCLC it was 95.7% (inactive) and 107% (inactive). Besides, the growth was 107% (inactive) and 99% (inactive) with 786-0 renal; 102% (inactive) and 121% (inactive) in the test with COLO 205 colon.
For `Cc1nnc(NC/C=C/c2ccccc2)s1`, the growth is 98.5% (inactive) and 2.04% (active) with NCI-H23 lung; 106% (inactive) and 102% (inactive) in the test with NCI-H226 lung; 88.5% (inactive) and 112% (inactive) in the test with NCI-H322M lung; 91.3% (inactive) and 91.5% (inactive) in the test with HOP-92 NSCLC; 112% (inactive) in the test on NCI-H522 lung; 101% (inactive) in the test on A549/ATCC NSCLC. In addition, the growth was 100% (inactive) and 102% (inactive) in the test with 786-0 renal; 110% (inactive) and 113% (inactive) with COLO 205 colon.
Consider `N#C/C(=C1C=C/C(=N/O)C(Br)=C/1)c1ccccc1`, for which the growth in the test on NCI-H23 lung was 78.3% (inactive); with NCI-H226 lung it was 32% (inactive); with HOP-62 NSCLC, 16.3% (inactive); in the test on NCI-H460 lung, 8.25% (active); in the test with HOP-92 NSCLC it was -6.62% (active); in the test with NCI-H522 lung, -43.3% (active). Besides, the growth was 27.6% (inactive) in the test with A549/ATCC NSCLC, 20% (inactive) in the test with 786-0 renal and 83.2% (inactive) with COLO 205 colon.
For `O=C(O)CSCc1nc2ccccc2[nH]1`, the growth was 95.7% (inactive) with NCI-H23 lung; 106% (inactive) in the test on NCI-H226 lung; 117% (inactive) in the test with NCI-H322M lung; 105% (inactive) in the test on NCI-H460 lung; 104% (inactive) with NCI-H522 lung; 110% (inactive) in the test on A549/ATCC NSCLC. For the same compound, the growth in the test with 786-0 renal is 103% (inactive).
`CCN(CC)CCC(CNc1ccnc2cc(Cl)ccc12)c1ccc(OC)cc1` (configuration not stated): the growth in the test with NCI-H23 lung is 72.4% (inactive) and 66.1% (inactive); in the test with NCI-H226 lung it was 97.2% (inactive) and 95.5% (inactive); with NCI-H322M lung it was 60.4% (inactive) and 64.8% (inactive); in the test on NCI-H460 lung, 70.1% (inactive) and 62.9% (inactive); in the test on HOP-92 NSCLC, 47.3% (inactive) and 59.4% (inactive); with NCI-H522 lung, 25.8% (inactive) and 20.3% (inactive). Besides, the growth with A549/ATCC NSCLC was 78.9% (inactive) and 88.3% (inactive); in the test on 786-0 renal, 62.1% (inactive) and 73.7% (inactive); in the test on COLO 205 colon it was 33.3% (inactive) and -41.5% (active).
